# Measured values published in PubChem BioAssay AID1626 (SRMLSC, 2009).
# The whole screen tested about 220,000 compounds, of which about 2,000 (0.91%) were called active. Inconclusive results (about 2%) are left out. These entries were drawn from the full list. Results with a measured potency or affinity are listed apart. A number with no mark means an inactive call. Cut-off read from the data, not from the text of the source: inconclusive = inhibition above about 80% without an active follow-up result; inactive = below that; test concentration not stated here.
# Experiment: M. tuberculosis H37Rv growth inhibitors, H37Rv strain (AID 1626);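 note: bacteria incubated seven days before Alamar blue readout; 0% = bacteria only wells and 100% = bacteria with antibiotic wells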
# Conditions: hits give high values, concentration not given here
row,SMILES,inhibition
1,CC1CN(C(=O)N(C)C)CCN1C(=O)N(C)C (configuration not stated),-15.9%
2,CC(=O)c1c(-c2ccc(Cl)cc2Cl)noc1C,2.75%
3,COc1cc(NC(=O)c2ccc(OC)c([N+](=O)[O-])c2)ccc1NC(=O)c1ccco1,-4.07%
4,COc1ccccc1NC(=S)N(Cc1ccco1)Cc1cc2cc(C)c(C)cc2[nH]c1=O,6.98%
5,Cc1ccc(S(=O)(=O)Nc2nc3cc(C)c(C)cc3[nH]2)cc1,8.1%
6,Cn1c(SCC(=O)N2CCCC2)nc2ccccc21,3.37%
7,O=C(NCc1ccco1)c1cc2n(n1)C(C(F)(F)F)CC(c1ccc(Br)cc1)N2 (configuration not stated),74.2%
8,CCCn1cc(NC(=O)c2cc3n(n2)C(C(F)(F)F)CC(c2ccccc2)N3)cn1 (configuration not stated),0.85%
9,O=C(NCc1ccco1)c1cnn2c1NC(c1ccccc1)CC2C(F)(F)F (configuration not stated),2.86%
10,Cc1c(CNC(=O)c2cnn3c2NC(c2ccccc2)CC3C(F)(F)F)cnn1C (configuration not stated),-9.25%
11,O=C(O)c1cc2n(n1)C(C(F)(F)F)CC(c1ccccc1)N2 (configuration not stated),-8.1%
12,O=C(NCc1cccc(Cl)c1)c1cnn2c1NC(c1ccco1)CC2C(F)(F)F (configuration not stated),6.69%
13,Cc1nn(C)cc1CNC(=O)c1cnn2c1NC(c1ccc(Br)cc1)CC2C(F)(F)F (configuration not stated),3.8%
14,O=C(NCc1ccco1)c1cc2n(n1)C(C(F)(F)F)CC(c1ccc(F)cc1)N2 (configuration not stated),42%
15,Nc1nnc(CCCCCCCCCCc2nnc(N)s2)s1,-1.56%
16,CC(C)(C)n1nc2c(c1NC(=O)COc1ccc(Cl)cc1)CS(=O)(=O)C2,1.01%
17,CCN(C(=O)COC(=O)/C=C/c1ccc(S(=O)(=O)N2CCc3ccccc32)cc1)C1CCS(=O)(=O)C1 (configuration not stated),-3.11%
18,Cc1c(Cl)cccc1S(=O)(=O)N1CCC(C(=O)NNC(=O)C2CC2)CC1,0.53%
19,CCOC(=O)c1c(C)[nH]c(C(C)=O)c1C,-0.35%
20,COC(=O)c1ccc(C2C(C(C)=O)=C(O)C(=O)N2CCO)cc1 (configuration not stated),-1.96%
21,COc1cccc(NC(=O)N[C@@H](Cc2ccccc2)C(=O)O)c1,1.84%
22,CN(C)c1ccnc(SCc2ccccc2Cl)c1C#N,11.8%
23,Cc1ccc(C2CC(C(F)(F)F)n3ncc(C(N)=O)c3N2)cc1 (configuration not stated),-4.41%
24,COc1cccc(C2CC(C(F)(F)F)n3ncc(C(=O)NCc4ccco4)c3N2)c1 (configuration not stated),3.27%
25,Nc1nc(Cn2nnc(-c3ccccc3Cl)n2)nc(N2CCOCC2)n1,-0.22%

row,SMILES,inhibition
1,COc1ccc(Cl)cc1C(=O)NNC(=O)CCNC(C)=O,-6.02%
2,O=C1CS/C(=C/C(=O)c2ccccc2)N1,-2.65%
3,Cc1ccc(C(=O)/C=C2/NC(=O)CS2)cc1,-4.36%
4,COC(=O)CN1C(=S)N(c2ccc(OC)cc2)C(=O)/C1=C/c1cccs1,4.42%
5,c1ccc(Cc2nnc(N3CCOCC3)c3ccccc23)cc1,-4.25%
6,CN(C)S(=O)(=O)c1cc(C(=O)NCc2ccccc2)c(Cl)cc1Cl,-5.51%
7,COc1ccc(CCN(C)C(=O)c2ccc(S(=O)(=O)NCc3ccco3)cc2)cc1OC,2.54%
8,CC1=C2C3OC(=O)C(C)[C@@H]3CC[C@](C)(O)C2C2C3C4C5(C12)[C@H]1OC(=O)[C@@H](C)C1CC[C@]4(C)O[C@]5(C)[C@@H]3O (some centres not stated),17.2%
9,Nc1ccc(-c2nc3ccc(N)cc3s2)cc1,-3.52%
10,Cc1nc2cc3sc(C)nc3cc2s1,-1.33%
11,CCc1ccccc1NC(=O)CSC1=C(C#N)C(c2ccc3c(c2)OCO3)C2=C(CCCC2=O)N1 (configuration not stated),4.73%
12,CCN(CC)CCCNc1nc2cc(OC)c(OC)cc2c2nc(-c3cccnc3)nn12,7.65%
13,CCN(CC)CCNc1nc2cc(OC)c(OC)cc2c2nc(-c3ccccc3)nn12,75%
14,CC(C)C(NS(=O)(=O)c1cccs1)C(=O)N(C)Cc1ccccc1 (configuration not stated),-0.19%
15,Cc1cc(NC(=O)CSc2nnc(C3CC3)n2N)c([N+](=O)[O-])cc1C,-1.15%
16,CCCCCCCn1c2c(c(=N)c3ccccc31)CCC2,9.19%
17,CCCCCCCn1c2c(c(=N)c3c1CCC3)CCCC2,13.8%
18,CCCCn1c2c(c(=N)c3c1CCC3)CCC2,-7.84%
19,CCCCCCn1c2c(c(=N)c3c1CCC3)CCC2,1.15%
20,CCCCCn1c2c(c(=N)c3ccccc31)CCC2,7.75%
21,CCCCCCCCCn1c2c(c(=N)c3c1CCC3)CCC2,56.5%
22,COC(=O)Cc1c(O)ccn(C2CC2)c1=O,-1.41%
23,CC(C)C(NS(=O)(=O)c1cccs1)C(=O)NCc1ccccc1Cl (configuration not stated),-0.44%
24,Cn1c(SCC(=O)N2CCCc3ccccc32)nnc1-c1cccs1,11.9%
25,COc1cc(NC(=O)c2ccccc2)c(OC)cc1NC(=O)CN1CCCCC1,25.5%

row,SMILES,inhibition
1,COc1cc(NC(=O)c2ccc(Cl)cc2)c(OC)cc1NC(=O)CN1CCOCC1,-0.92%
2,Cc1cc(NC(=O)c2cc(-c3ccccc3)on2)no1,-3.83%
3,CCOC(=O)CC(=O)CSc1nc(C)cc(-c2cccnc2)c1C#N,0.1%
4,CN(C)CCCNc1nc2sc3c(c2c(=O)n1CCc1ccccc1)CCCCC3,76.4%
5,CN(C)CCCn1c(=O)n(Cc2ccco2)c(=O)c2c3c(sc21)CCCCC3,-6.11%
6,CCn1c(=O)n(CCc2ccccc2)c(=O)c2c3c(sc21)CCCC3,0.77%
7,O=c1c2c3c(sc2nc(NCCO)n1CCc1ccccc1)CCCCC3,5.74%
8,CC1=C(C(=O)Nc2ccccc2)C(c2ccccn2)n2nc(CCCO)nc2N1 (configuration not stated),2.92%
9,Cn1c(Sc2ccc(C(F)(F)F)cc2[N+](=O)[O-])nnc1-c1ccccc1,0.5%
10,CCc1ccc(CNCc2cccs2)cc1,-12.3%
11,CCc1nc(NCCc2ccccn2)c2nnn(Cc3ccccc3F)c2n1,7.39%
12,CCN1CCN(CCCNC(=O)c2ccc(/C=C3/Sc4ccccc4N(Cc4ccccc4F)C3=O)cc2)CC1,1.17%
13,CN1CCN(CCCNC(=O)c2ccc(/C=C3\Sc4ccccc4N(Cc4ccccc4F)C3=O)cc2)CC1,33.6%
14,NC(N)=NS(=O)(=O)c1ccc(NC(=S)NC(=O)/C=C/c2cccs2)cc1,3.44%
15,c1cc(-c2ccncc2)ccn1,2.83%
16,CCOC(=O)c1c(-c2ccncc2)csc1N,9.94%
17,O=C(NC(=S)Nc1ccccc1[N+](=O)[O-])c1ccccc1Cl,-1.52%
18,O=C(Nc1ccccc1)OCCCc1ccccc1,5.86%
19,COc1ccc(C2C=C(C34CC5CC(CC(C5)C3)C4)NC(=S)N2)cc1 (configuration not stated),1.23%
20,COC(=O)CSc1nc(-c2cccs2)ccc1C#N,-2.21%
21,COC(=O)CSc1nc2cc(C)ccc2cc1C#N,-2.11%
22,COC(=O)c1sc2ccccc2c1N,2.95%
23,COC(=O)CSc1nc(C)cc(C)c1C#N,-8.05%
24,COC(=O)CSc1[nH]c(=O)cc(C)c1C#N,-7.37%
25,COC(=O)c1sc2cnccc2c1N,-1.77%

row,SMILES,inhibition
1,COc1cc(SC)ccc1C(=O)OCC(=O)NC1CC1,2.29%
2,CCOC(=O)CSc1snnc1C,-2.01%
3,CN(c1ccccc1)S(=O)(=O)c1cccc(Cl)c1Cl,-4.92%
4,c1ccc(-c2ccnc3nc(N4CCN(c5ccccc5)CC4)nn23)cc1,6.16%
5,c1ccc(Oc2ccc(-c3ccnc4nc(N5CCN(c6ccccc6)CC5)nn34)cc2)cc1,20.8%
6,CNC(=S)NNC(=O)c1sccc1OCc1ccc(Cl)cc1Cl,-2.33%
7,COc1ccc(OC)c(-c2cc(C3CCN(c4ncccc4[N+](=O)[O-])CC3)[nH]n2)c1,-8.76%
8,N#CC1CCN(c2ncccc2[N+](=O)[O-])CC1,-9.15%
9,Cc1nnc(SCc2nc3ccccc3c(=O)n2-c2ccccc2Cl)n1N,2.11%
10,Cc1cccc(C)c1NC(=O)c1c(C)nn(-c2ccccc2)c1Cl,-2.35%
11,CCN(CC)C(=O)Oc1ccnc2cc(Cl)ccc12,2.84%
12,O=C(O)CSc1ccnc2cc(Cl)ccc12,3.22%
13,O=C(COc1ccccc1Cl)Nc1ccc2c(c1)OCCO2,5.61%
14,COC(=O)c1ccccc1NC(=O)c1cc(C2CC2)on1,4.32%
15,CCc1ccccc1NC(=O)c1cc(C2CC2)on1,8.45%
16,COc1ccc(-c2csc(N3C(=O)C4C5c6ccccc6C(c6ccccc65)C4C3=O)n2)cc1 (configuration not stated),49%
17,CCc1c(C#N)c(SCCC(=O)Nc2ccc(F)cc2)nc2c1C(=O)CC(C)(C)C2,6.22%
18,O=C(NC1CC1)c1cc2c(F)cccc2s1,-6.42%
19,O=C(c1c(F)cccc1F)N1CCCC1,-1.31%
20,COc1ccc(C(=O)OC(C(=O)c2ccc(C)cc2)c2ccccc2)cc1 (configuration not stated),9.22%
21,C/C(=N/NC(=O)c1cc(-c2ccc(Cl)s2)[nH]n1)c1ccco1,40.6%
22,CC1(C)CC(=O)C=C(c2cccc3c2oc2ccccc23)C1,8.8%
